“And” between values parts separate entries of the source, which are not always exact repeats. Equal entries are not always repeated. More than one record can exist for a structure, and the calls need not agree. The source made the active and inactive calls. Rule for the calls: active = hit-call score of the fitted dose curve at least 0.9, where 1 is the maximum; inactive = score below 0.9.
Experiment: CCTE_Shafer_MEA_acute_per_burst_spike_number_mean: CCTE's Neural Acute Assay for Average Number of Spikes Per Burst, Shafer Lab (AID 2284015);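 note: hits are decreases in mean spikes per burst versus baseline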
Outline: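 Percent change in mean spikes per single-electrode burst is compared between a 40 min baseline and a 40 min recording with compound (0.03-40 uM). Cultures were rat cortical neurons on MEA plates at DIV 13 or 15, recorded at 37 C, with DMSO as the negative control.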

| Structure (SMILES) | outcome | AC50 |
| --- | --- | --- |
| N[C@@H](CCC(=O)O)C(=O)O | inactive | – |
| CC(C)(CO)CO | inactive | – |
| CC/C(=C(\c1ccccc1)c1ccc(OCCN(C)C)cc1)c1ccccc1 | inactive | 18.3 µM (active) |
| CCn1cc(C(=O)O)c(=O)c2ccc(C)nc21 | inactive | – |
| CC(=O)c1ccc(C)cc1 | inactive | – |
| c1ccc(OCCOc2ccccc2)cc1 | inactive | – |
| CCCCOCCOCCO | inactive | – |
| CCCCN(CCO)CCO | inactive | – |
| CCCO[Si](OCCC)(OCCC)OCCC | inactive | – |
| O=C(c1ccc(OCCN2CCCCC2)cc1)c1c(-c2ccc(O)cc2)sc2cc(O)ccc12 | inactive | – |
| CC(C)CCCC(C)(C)O | inactive | – |

Experiment: CCTE_Shafer_MEA_acute_interburst_interval_mean: CCTE's Neural Acute Assay for Mean Interburst Interval, Shafer Lab (AID 2284016);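 note: percent change of mean interburst interval versus each well's own pre-dose baseline; curves fitted for decrease in interburst interval relative to DMSO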
Outline: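 Percent change in mean single-electrode interburst interval was calculated per well from 40 min recordings before and after compound (0.03-40 uM). Recordings were made at 37 C on rat cortical cultures at DIV 13 or 15, with spikes detected at 8x rms threshold.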

| Structure (SMILES) | outcome | AC50 |
| --- | --- | --- |
| N[C@@H](CCC(=O)O)C(=O)O | inactive | – |
| CC(C)(CO)CO | inactive | – |
| CC/C(=C(\c1ccccc1)c1ccc(OCCN(C)C)cc1)c1ccccc1 | inactive | 3.74 µM (active) |
| CCn1cc(C(=O)O)c(=O)c2ccc(C)nc21 | inactive | – |
| CC(=O)c1ccc(C)cc1 | inactive | – |
| c1ccc(OCCOc2ccccc2)cc1 | inactive | – |
| CCCCOCCOCCO | inactive | – |
| CCCCN(CCO)CCO | – | 24.1 µM (active) |
| CCCO[Si](OCCC)(OCCC)OCCC | – | 15 µM (active) |
| O=C(c1ccc(OCCN2CCCCC2)cc1)c1c(-c2ccc(O)cc2)sc2cc(O)ccc12 | inactive | – |
| CC(C)CCCC(C)(C)O | inactive | – |

Experiment: CCTE_Shafer_MEA_acute_burst_percentage_mean: CCTE's Neural Acute Assay for Percentage of Spikes in a Burst, Shafer Lab (AID 2284017);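 for AC50: curve fitted for loss of signal so potency reflects decreased burst percentage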
Outline: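 Well-level mean burst percentage from a 40-min recording after compound (0.03-40 uM) expressed as percent change from a 40-min baseline at 37C. Cultures: primary rat cortical neurons on MEA, dosed on DIV 13 or 15; fitted downward relative to DMSO.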

| Structure (SMILES) | outcome | AC50 |
| --- | --- | --- |
| N[C@@H](CCC(=O)O)C(=O)O | inactive | – |
| CC(C)(CO)CO | inactive | – |
| CC/C(=C(\c1ccccc1)c1ccc(OCCN(C)C)cc1)c1ccccc1 | – | 18.3 µM (active) and 15.8 µM (active) |
| CCn1cc(C(=O)O)c(=O)c2ccc(C)nc21 | inactive | – |
| CC(=O)c1ccc(C)cc1 | inactive | – |
| c1ccc(OCCOc2ccccc2)cc1 | inactive | – |
| CCCCOCCOCCO | inactive | – |
| CCCCN(CCO)CCO | inactive | – |
| CCCO[Si](OCCC)(OCCC)OCCC | inactive | – |
| O=C(c1ccc(OCCN2CCCCC2)cc1)c1c(-c2ccc(O)cc2)sc2cc(O)ccc12 | – | 32.5 µM (active) |
| CC(C)CCCC(C)(C)O | inactive | – |

Experiment: CCTE_Shafer_MEA_acute_burst_percentage_std: CCTE's Neural Acute Assay for Standard Deviation of Burst Percentage, Shafer Lab (AID 2284018);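 note: fitted in the negative direction so actives lower burst percentage SD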
Outline: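 Primary rat cortical neurons on 16-electrode MEA wells were recorded 40 min at baseline (DIV 13 or 15), then 40 min after compound (0.03-40 uM), at 37 C. Well value is SD across electrodes of spikes-in-bursts/total spikes; endpoint is percent change, DMSO-referenced.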

| Structure (SMILES) | outcome | AC50 |
| --- | --- | --- |
| N[C@@H](CCC(=O)O)C(=O)O | inactive | – |
| CC(C)(CO)CO | inactive | – |
| CC/C(=C(\c1ccccc1)c1ccc(OCCN(C)C)cc1)c1ccccc1 | inactive | 15.3 µM (active) |
| CCn1cc(C(=O)O)c(=O)c2ccc(C)nc21 | inactive | – |
| CC(=O)c1ccc(C)cc1 | inactive | – |
| c1ccc(OCCOc2ccccc2)cc1 | inactive | – |
| CCCCOCCOCCO | inactive | – |
| CCCCN(CCO)CCO | inactive | – |
| CCCO[Si](OCCC)(OCCC)OCCC | inactive | – |
| O=C(c1ccc(OCCN2CCCCC2)cc1)c1c(-c2ccc(O)cc2)sc2cc(O)ccc12 | inactive | – |
| CC(C)CCCC(C)(C)O | inactive | – |

From PubChem BioAssay (EPA / NIEHS)
